Source: PubChem BioAssay (several laboratories)
Rows were chosen to be rich in hits. Some 3.1% of all compounds tested hit in one or more screens of this group.
PAX8 reporter: inhibitors of PAX8 transcriptional activity in RMG-I cells. RMG-I TPO-luciferase reporter, SteadyGlo, 24 h. inhibition, % at 12.6 µM. 1.2% of 360,000 active;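 active = mean replicate inhibition at least 60% with every replicate also reaching 60%; inconclusive = only one of the two criteria is met; inactive = mean below 60% and not all replicates reaching 60%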;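 also: luciferase light reporting Pax8 driven TPO promoter activity; plate controls were median of neutral control wells for no effect and mitoxantrone controls for full effect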
EBV LMP1 NFkB: Epstein-Barr LMP1 NF-kappaB reporter inhibition; LMP1-induced NF-kappaB luciferase reporter cells, luminescence; inhibition, % at 12.5 µM; 0.69% of 350,000 active; in the data active = inhibition above about 41%; inconclusive = no clear call, values can overlap the other calls;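 also: 0% = neutral control wells and 100% = reference inhibitor control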
TROY signal inh: blocks TROY-dependent signaling in reporter cells; 0.98% of 360,000 active; AID 1347056; inhibition, % at 10 µM; Q293 LMP1-TROYcd NF-kB luciferase reporter, 4 h;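 active = compounds whose plate-normalised and pattern-corrected inhibition of the luciferase reporter signal at the single screening dose is 50% or more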
LGR2 inh: blocks bursicon-induced cAMP signaling via Drosophila LGR2 | HEK293 LGR2, CRE-luciferase, bursicon-stimulated, 4 h | inhibition, % at 9.99 µM | 0.35% of 380,000 active;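 active = drop in luminescence signal, shown as inhibition above about 50% in the replicate tests, limit read from the data, passing the limit was not always enough; inconclusive = probably only some replicates passing the limit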;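 also: agonist challenge used bursicon conditioned medium at about half maximal strength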
TWEAK Fn14 block: blocks TWEAK-Fn14 interaction in a reporter cell assay. TWEAK-stimulated Fn14 reporter cells, luciferase luminescence, 8 h. inhibition, % at 10 µM. 2% of 360,000 active. AID 1159606; in the data active = inhibition above about 50%
EWS-Fli inh: blocks EWS/Fli oncoprotein-driven transcription; AID 651661; 0.67% of 350,000 active; A673 NR0B1-luciferase reporter, viability-normalised; inhibition, % at 12.6 µM;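 active = mean inhibition of at least 50% after viability correction, with every replicate also passing that limit; inconclusive = mean reaches 50% but only one of two replicates passes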;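 also: firefly luciferase signal divided by Alamar Blue viability fluorescence both relative to DMSO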
* hit, by the source's call; ? = inconclusive; . = no result given.

SMILES | PAX8 reporter | EBV LMP1 NFkB | TROY signal inh | LGR2 inh | TWEAK Fn14 block | EWS-Fli inh
Cc1c(NC(=O)c2cc(-n3cnnc3)ccc2Cl)cccc1-c1nc2ccccc2o1 | . | -10 | -34 | . | -15 | .
COc1ccc(-c2noc(CCCC(=O)N3CCN(c4cc(C)ccc4C)CC3)n2)cc1 | -173 | -25 | 13 | -44 | -3 | -53
COc1cccc(-c2ccc3c(c2)[C@@H]2[C@@H](CCN2C(=O)Cc2ccncc2)[C@@H](CO)N3)c1 | -13 | . | . | -20 | . | -15
CN(C)CCCNc1ccc(-c2cc(Nc3cccc(Cl)c3)ncn2)cn1 | 21 | -3 | -25 | -7 | -28 | 4
CCC(C)NC(=O)C1CCN(S(=O)(=O)c2cc([N+](=O)[O-])ccc2Cl)CC1 (stereo not drawn) | 18 | 5 | -11 | -5 | -9 | 2
Cc1cccc(N(C)S(=O)(=O)c2ccc(-c3cnc(C4CC4)o3)cc2)c1 | 99* | 12 | 43 | -26 | 17 | 58*
C[C@H](CO)N1C[C@H](C)[C@@H](CN(C)CC2CC2)Oc2c(NC(=O)C3CCOCC3)cccc2C1=O | -7 | . | . | -5 | . | -7
OC(CNCCC1C=Nc2ccccc21)Cn1c2ccc(Cl)cc2c2cc(Cl)ccc21 (stereo not drawn) | -11 | -54 | 49 | 19 | 74* | .
CCCCCOc1ccc(C(=O)N(Cc2ccco2)C2CCS(=O)(=O)C2)cc1 (stereo not drawn) | . | 2 | 6 | 10 | -8 | 8
COc1cccc(S(=O)(=O)N2C[C@H](O)COC[C@H]3O[C@H](CC(=O)N4CCN(C)CC4)CC[C@@H]32)c1 | -15 | . | . | 8 | . | 0
C[C@@H]1CN([C@@H](C)CO)C(=O)Cc2cc(NS(=O)(=O)c3ccc(Cl)cc3)ccc2O[C@@H]1CN(C)S(=O)(=O)c1ccc(F)cc1 | 10 | . | . | -22 | . | -6
Cc1ccc(N(NC(=O)C(O)(c2ccccc2)c2ccccc2)C(=O)CCl)cc1 | 107* | -4 | -12 | -13 | 46 | .
CCc1cc2c(=O)nc3n(c2s1)Cc1ccccc1/C3=C(/O)c1ccccc1Cl | . | -3 | -22 | . | 35 | .
C[C@@H]1CN([C@@H](C)CO)C(=O)Cc2cc(NS(=O)(=O)c3ccc(F)cc3)ccc2O[C@H]1CN(C)CC1CC1 | -27 | . | . | 4 | . | 2
COCCn1c(C)cc(C(=O)COC(=O)c2ccccc2Br)c1C | 60 | 54* | 92* | . | 105* | -13
CNC[C@@H]1Oc2ccc(N(C)C)cc2C(=O)N([C@H](C)CO)C[C@@H]1C | 14 | . | . | . | . | -2
C[C@@H]1CN([C@@H](C)CO)C(=O)c2cc(NC(=O)C3CC3)ccc2O[C@H]1CN(C)C(=O)Nc1ccccc1 | -4 | . | . | -23 | . | -13
C=CC[n+]1c(/C=C2\C=Cc3cc(C)ccc3N2CC)ccc2ccccc21 | 88* | 45* | 40 | 26 | 57* | 23
O=C(NNC(=O)c1ccccc1-n1cccc1)c1ccc(Cl)cc1 | . | 0 | -13 | . | 83* | .
O=C(N[C@H]1C=C[C@H](CC(=O)N2CCN(c3ccccc3)CC2)O[C@@H]1CO)c1ccncc1 | -1 | . | . | 27 | . | 0
O=C(Nc1cc(Cl)ccc1Oc1ccccc1)c1cnccn1 | . | 8 | . | . | 88* | .
COc1ccc(-c2cc(C(=O)N3CCN(c4ccccc4)CC3)no2)cc1 | -118 | -23 | 38 | -41 | 50* | -113
C[C@@H]1CCCCO[C@@H](CN(C)C(=O)Cc2ccccc2)[C@H](C)CN([C@@H](C)CO)C(=O)c2cc(NC(=O)Nc3ccc(C(F)(F)F)cc3)ccc2O1 | 71* | . | . | 10 | . | 4
COc1ccccc1C(CC(=O)Nc1ccc(C)c(C)c1)c1ccc(OC(C)C)cc1 (stereo not drawn) | 12 | 4 | -11 | -3 | 19 | 19
COc1ccc2cc3cc(C(=O)NCCCN4CCc5ccccc5C4)sc3nc2c1 | -121 | 9 | -52 | -25 | -70 | -100
SMILES | PAX8 reporter | EBV LMP1 NFkB | TROY signal inh | LGR2 inh | TWEAK Fn14 block | EWS-Fli inh
Cc1ccc(-c2cc(-c3ccccc3)no2)cc1 | -24 | -44 | -26 | 57* | 60* | 59*
C[C@@H]1CCCCO[C@@H](CN(C)CC2CC2)[C@H](C)CN([C@@H](C)CO)C(=O)c2cc(NC(=O)Nc3ccc(F)cc3)ccc2O1 | -3 | . | . | -20 | . | -3
COc1ccc(S(=O)(=O)N2CCN(C(=O)c3ccc([N+](=O)[O-])o3)CC2)cc1 | 21 | 6 | -26 | -12 | -7 | 10
COc1cccc(-c2c(-c3cc(OC)cc(OC)c3)n(C)c3ccc(-c4cnc(N5CCOCC5)nc4)cc23)c1 | 84* | -64 | -13 | . | -162 | 17
COc1ccc(C(=O)/C=C/C(=O)N(CC(=O)NC2CCCCC2)Cc2ccccc2)c(O)c1 | ? | -5 | 3 | 100* | 43 | 83*
COc1ccc(NC(=O)Nc2ccc3c(c2)C(=O)N([C@@H](C)CO)C[C@H](C)[C@@H](CN(C)C(=O)Nc2ccc(C(F)(F)F)cc2)OCCCC[C@H](C)O3)cc1 | 15 | . | . | 6 | . | -7
CCOC(=O)C1C(=O)C=C(c2ccc(NS(C)(=O)=O)cc2)CC1c1ccco1 (stereo not drawn) | . | 5 | -16 | . | 10 | .
O=C(O)c1cc(S(=O)(=O)Nc2ccc3c(c2)OCCO3)c(Cl)cc1Cl | 6 | 23 | 83* | 18 | 91* | 33
CC(=O)Oc1ccc(-n2c(=O)c3ccccc3c3ccccc3c2=O)cc1 | -14 | -3 | 8 | . | 2 | -1
Cc1ccc2[nH]c3c(N4CCc5ccccc5C4)ncnc3c2c1 | 5 | 26 | 32 | . | 63* | .
COc1cccc(S(=O)(=O)N(C)C[C@@H]2Oc3cc(C4=CCCCC4)ccc3S(=O)(=O)N([C@@H](C)CO)C[C@H]2C)c1 | 77* | . | . | 4 | . | -17
C/C(=N/NC(=O)c1cc(C(C)C)[nH]n1)c1cccs1 | . | 8 | -35 | . | 52* | .
COc1ccc(C(=O)n2c(C)c(CCO)c(=O)n2C)cc1 | -11 | -2 | 21 | . | 23 | -1
O=C(NCc1cc(C(F)(F)F)cc(C(F)(F)F)c1)C1CC(c2c(Cl)cccc2Cl)=NO1 (stereo not drawn) | 16 | -8 | -8 | 19 | 0 | 9
COc1ccccc1C1CC(=O)Nc2cc(C)c(C)cc21 (stereo not drawn) | 53 | -7 | -28 | 3 | 0 | 54*
Cc1cc(N2CCC(C)CC2)n2ncc(-c3ccccc3)c2n1 | . | -1 | 84* | ? | 83* | .
CC(C)NC(=O)Nc1ccc2c(c1)C(=O)N([C@H](C)CO)C[C@H](C)[C@@H](CN(C)C(=O)c1ccncc1)OCCCC[C@H](C)O2 | -9 | . | . | -3 | . | .
COc1ccc(NC(=O)Nc2ccc3c(c2)C(=O)N([C@H](C)CO)C[C@@H](C)[C@H](CN(C)S(=O)(=O)c2ccc(Cl)cc2)OCCCC[C@@H](C)O3)cc1 | 17 | . | . | 0 | . | 14
NCC[C@H]1CC[C@@H](NC(=O)C2CC2)[C@H](CO)O1 | . | . | . | 9 | . | -2
COc1ccc(CN(C(=O)Cc2cccs2)C(C(=O)NC2CCCC2)c2ccncc2)cc1 (stereo not drawn) | . | -3 | -12 | 10 | 9 | .
COc1ccc(NC(=O)Nc2ccc3c(c2)C(=O)N([C@@H](C)CO)C[C@@H](C)[C@@H](CN(C)Cc2ccc(C(F)(F)F)cc2)OCCCC[C@H](C)O3)cc1 | 72* | . | . | 8 | . | -1
COCCN(CCOC)S(=O)(=O)c1ccc(C(=O)Nc2nnc(C3CC3)o2)cc1 | -1 | -3 | -10 | . | 67* | .
